Reference: PubChem BioAssay AID1159580 (chemical genetic matrix, 2015)
Out of some 5,500 compounds screened, about 2,000 (36%) were called active. Roughly 18% stayed inconclusive and do not appear here. No stated cut-off is given here; in the data, active means normalized growth mostly below about 0.91 (no sharp cut-off); inconclusive means no clear call, values can overlap the other calls; inactive means mostly above about 0.92. Some of the results follow.

Assay: chemical genetic growth profiling, strain panel (AID 1159580);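 further: tested at 20 µM; growth read once vehicle control cultures reached saturation at 30 °C; 1 = growth at the plate median or of vehicle wells; lower values mean less growth of the strain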
Details: S. cerevisiae deletion strains, growth OD

Measured: normalized growth

Cc1cc(OCOc2ccc(Cl)c(C)c2)ccc1Cl
inactive: locus YAL013W, strain DEP1, hits give low values 0.984 | locus YBR229C, strain ROT2, hits give low values 0.988 | locus YCL061C, strain MRC1, hits give low values 1.03 | locus YDL101C, strain DUN1, hits give low values 1.05 | locus YDL134C, strain PPH21, hits give low values 0.995 | locus YDR150W, strain NUM1, hits give low values 0.997 | locus YEL061C, strain CIN8, hits give low values 0.992 | locus YGR078C, strain PAC10, hits give low values 1.01 | locus YGR229C, strain SMI1, hits give low values 0.999 | locus YHR030C, strain SLT2, hits give low values 0.814 | locus YHR087W, strain rtc3, hits give low values 0.955 | locus YJR043C, strain POL32, hits give low values 1.03 | locus YJR075W, strain HOC1, hits give low values 1.02 | locus YKL190W, strain CNB1, hits give low values 0.966 | locus YLR039C, strain RIC1, hits give low values 1.11 | locus YLR058C, strain SHM2 (second series), hits give low values 0.989 | locus YLR085C, strain ARP6, hits give low values 0.973 | locus YLR262C, strain YPT6, hits give low values 0.99 | locus YML094W, strain GIM5, hits give low values 0.982 | locus YMR219W, strain ESC1, hits give low values 0.991 | locus YMR263W, strain SAP30, hits give low values 0.927 | locus YMR307W, strain GAS1, hits give low values 0.834 | locus YNL153C, strain GIM3, hits give low values 1.01 | locus YNL298W, strain CLA4 (second series), hits give low values 1.04 | locus YNL322C, strain KRE1, hits give low values 0.982 | locus YNR030W, strain Alg12, hits give low values 0.97 | locus YOL006C, strain TOP1, hits give low values 0.916 | locus YPL055C, strain LGE1, hits give low values 0.975 | locus YPL241C, strain CIN2, hits give low values 1 | locus YPR135W, strain CTF4, hits give low values 0.999
